Laboratory results: PubChem BioAssay (NCI)
Values joined by “and” are separate entries in the source; they are usually repeats but may differ in a detail not shown here. Identical values can stand only once. Compounds without any hit were thinned out: in the full panel of roughly 83,000, 20% have a hit.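 The test compound was applied at a single concentration to cells in 96-well plates for 48 hours, and percent growth was recorded.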 Active and inactive are the calls of the source. How the source made its calls: active means growth percent below 10; inactive means the rest.

Tests used:
Experiment in all cases: NCI-60 one-dose screen, 48 h (100 = growth as untreated, 0 = no growth, -100 = all killed)
[1] = test system: NCI-H23 lung
[2] = test system: NCI-H226 lung
[3] = test system: NCI-H322M lung
[4] = test system: HOP-62 NSCLC
[5] = test system: NCI-H460 lung
[6] = test system: HOP-92 NSCLC
[7] = test system: 786-0 renal
[8] = test system: COLO 205 colon
[9] = test system: NCI-H522 lung
[10] = test system: A549/ATCC NSCLC

Measured: growth

NCCc1ccc(OCc2ccccc2)c(OCc2ccccc2)c1
inactive: [1]; 10 µM unless noted 87.6% | [2]; 10 µM unless noted 103% | [3]; 10 µM unless noted 85.4% | [4]; 10 µM unless noted 87.3% | [5]; 10 µM unless noted 60.6% | [7]; 10 µM unless noted 84.2% | [8]; 10 µM unless noted 13.5%
active: [6]; 10 µM -2.74%

CC(=O)O[C@H]1C[C@@H]2OC3C=C(C)CCC3(C)[C@@]1(C)[C@@]21CO1 (some centres undefined)
active: [1]; 10 µM unless noted -32.5% and -10.8% | [2]; 10 µM unless noted -24.8% | [3]; 10 µM unless noted -19.5% | [5]; 10 µM unless noted 0.408% and -3.28% | [6]; 10 µM -21.3% and -15.3% | [9]; 10 µM unless noted -46.4% and -45.1% | [10]; 10 µM unless noted -9.42% and -20.5% | [7]; 10 µM unless noted -15.6% and -10.8% | [8]; 10 µM unless noted -61.6% and -70.2%
17% (inactive) and -10.8% (active): [4]; 10 µM unless noted

COC1CC(CC2CCC(C)C(C(C)C(=O)O)O2)OC2(OC(C)(C3CCC(C)(C4OC(C5OC(O)(CO)C(C)CC5C)CC4C)O3)CC2C)C1C (centres undefined)
inactive: [2]; 10 µM unless noted 22% | [4]; 10 µM unless noted 10.1%
active: [1]; 10 µM unless noted 9.19% | [3]; 10 µM unless noted 9.36% | [5]; 10 µM unless noted 4.73% | [9]; 10 µM unless noted -55.7% | [10]; 10 µM unless noted 7.35% | [7]; 10 µM unless noted 6.74% | [8]; 10 µM unless noted -12%

CCOC(=O)C(NC(=O)C(Cc1ccc(N(CCCl)CCCl)cc1)NC(C)=O)C(C)C (centres undefined)
inactive: [1]; 10 µM unless noted 81% | [2]; 10 µM unless noted 90.8% | [3]; 10 µM unless noted 95.4% | [4]; 10 µM unless noted 83.5% | [5]; 10 µM unless noted 49.9% | [6]; 10 µM 98.7% | [9]; 10 µM unless noted 64.1% | [10]; 10 µM unless noted 56% | [7]; 10 µM unless noted 88.6% | [8]; 10 µM unless noted 66.5%

CC[C@](O)(C(=O)O)c1cc2n(c(=O)c1CO)Cc1cc3ccccc3nc1-2
active: [1]; 10 µM unless noted -22.8% | [2]; 10 µM unless noted -27.8% | [3]; 10 µM unless noted -5.59% | [4]; 10 µM unless noted 1.05% | [5]; 10 µM unless noted -6.64% | [6]; 10 µM -39% | [9]; 10 µM unless noted -50.6% | [10]; 10 µM unless noted -5.92% | [7]; 10 µM unless noted -21.9% | [8]; 10 µM unless noted -20.7%

S=C(SSC(=S)N1CCCCC1)N1CCCCC1
inactive: [1]; 10 µM 101% | [2]; 10 µM 104% | [2]; 100 µM 10.4% | [3]; 10 µM 102% | [3]; 100 µM 32% | [4]; 10 µM 110% | [4]; 100 µM 37.6% | [5]; 10 µM 91.9% | [6]; 10 µM 101% | [9]; 10 µM 87% | [10]; 10 µM 93.3% | [10]; 100 µM 26.1% | [7]; 10 µM 98.7% | [8]; 10 µM 110%
active: [1]; 100 µM -5.33% | [5]; 100 µM -2.57% | [6]; 100 µM 9.88% | [9]; 100 µM -44.2% | [7]; 100 µM -3.71% | [8]; 100 µM -69.1%

Oc1cc[c]([Hg][Cl])cc1
inactive: [1]; 10 µM unless noted 87.8% | [2]; 10 µM unless noted 113% | [3]; 10 µM unless noted 93.4% | [4]; 10 µM unless noted 123% | [5]; 10 µM unless noted 88.8% | [6]; 10 µM 161% | [10]; 10 µM unless noted 99.3% | [7]; 10 µM unless noted 102% | [8]; 10 µM unless noted 130%
active: [9]; 10 µM unless noted -47%

CC[C@@]1(O)C(=O)OCc2c1cc1n(c2=O)Cc2cc3ccccc3nc2-1
active: [1]; 10 µM unless noted -26.7% | [2]; 10 µM unless noted -54% | [3]; 10 µM unless noted -19.4% | [4]; 10 µM unless noted -10.3% | [5]; 10 µM unless noted -25.8% | [9]; 10 µM unless noted -49% | [10]; 10 µM unless noted -21.1% | [7]; 10 µM unless noted -18.5% | [8]; 10 µM unless noted -38%

CCCCCCCCCCCC1CCCC(C)N1 (centres undefined)
active: [9]; 10 µM unless noted -8.02% | [8]; 10 µM unless noted -33%
inactive: [1]; 10 µM unless noted 71.4% | [2]; 10 µM unless noted 94.8% | [3]; 10 µM unless noted 127% | [4]; 10 µM unless noted 86.5% | [5]; 10 µM unless noted 87.9% | [6]; 10 µM 15.8% | [10]; 10 µM unless noted 97.2% | [7]; 10 µM unless noted 67.3%

CCC(=O)OC1CCn2c1nc1c2C(=O)C(C)=C(N2CC2)C1=O (centres undefined)
inactive: [6]; 10 µM 80.9%
active: [1]; 10 µM unless noted -28.5% | [2]; 10 µM unless noted -23% | [3]; 10 µM unless noted -5.88% | [4]; 10 µM unless noted -29.4% | [5]; 10 µM unless noted -23.6% | [9]; 10 µM unless noted -43% | [10]; 10 µM unless noted 2.51% | [7]; 10 µM unless noted -16.5% | [8]; 10 µM unless noted -74.3%

CC[C@@]1(O)C[C@H](OC2CC(N(C)C)C(OC3CC(O)C(OC4CCC(=O)C(C)O4)C(C)O3)C(C)O2)c2c(cc3c(c2O)C(=O)c2c(O)ccc(O)c2C3=O)[C@H]1C(=O)OC (some centres undefined)
active: [1]; 10 µM unless noted -8.87% | [2]; 10 µM unless noted -55.7% | [3]; 10 µM unless noted -17.8% | [4]; 10 µM unless noted 5.22% | [5]; 10 µM unless noted -14.4% | [9]; 10 µM unless noted -48.1% | [10]; 10 µM unless noted -10.6%
inactive: [7]; 10 µM unless noted 17.3% | [8]; 10 µM unless noted 11.1%

C[C@]12CC[C@H](O)CC1=CC[C@@H]1[C@@H]2CC[C@]2(C)C(=O)CC[C@@H]12
inactive: [1]; 10 µM unless noted 96% | [2]; 10 µM unless noted 102% | [3]; 10 µM unless noted 91% | [4]; 10 µM unless noted 96.4% | [5]; 10 µM unless noted 108% | [9]; 10 µM unless noted 48% | [10]; 10 µM unless noted 106% | [7]; 10 µM unless noted 92.6% | [8]; 10 µM unless noted 93.4%

COc1ccc(OC)c(/C=C/[N+](=O)[O-])c1
inactive: [2]; 10 µM unless noted 11.8% | [3]; 10 µM unless noted 69.6% | [4]; 10 µM unless noted 10.5% | [10]; 10 µM unless noted 28.1%
active: [1]; 10 µM unless noted 6.9% | [5]; 10 µM unless noted -4.3% | [6]; 10 µM -18% | [9]; 10 µM unless noted -64.1% | [7]; 10 µM unless noted -75.2% | [8]; 10 µM unless noted -51.6%

CN1CCN(c2ccc([N+](=O)[O-])c3no[n+]([O-])c23)CC1
active: [1]; 10 µM unless noted -24.1% | [2]; 10 µM unless noted -71.9% | [3]; 10 µM unless noted -24.2% | [4]; 10 µM unless noted -98.3% | [5]; 10 µM unless noted -61.4% | [6]; 10 µM -23.1% | [9]; 10 µM unless noted -92.1% | [10]; 10 µM unless noted -48.7% | [7]; 10 µM unless noted -78.6% | [8]; 10 µM unless noted -83.3%
